{"source": "PubChem BioAssay (NCATS)", "key": {"[1]": {"biological_target": "Transient receptor potential cation channel subfamily V member 1 (Homo sapiens) (UniProt Q8NER1)", "sequence (Q8NER1 whole entry, looked up)": "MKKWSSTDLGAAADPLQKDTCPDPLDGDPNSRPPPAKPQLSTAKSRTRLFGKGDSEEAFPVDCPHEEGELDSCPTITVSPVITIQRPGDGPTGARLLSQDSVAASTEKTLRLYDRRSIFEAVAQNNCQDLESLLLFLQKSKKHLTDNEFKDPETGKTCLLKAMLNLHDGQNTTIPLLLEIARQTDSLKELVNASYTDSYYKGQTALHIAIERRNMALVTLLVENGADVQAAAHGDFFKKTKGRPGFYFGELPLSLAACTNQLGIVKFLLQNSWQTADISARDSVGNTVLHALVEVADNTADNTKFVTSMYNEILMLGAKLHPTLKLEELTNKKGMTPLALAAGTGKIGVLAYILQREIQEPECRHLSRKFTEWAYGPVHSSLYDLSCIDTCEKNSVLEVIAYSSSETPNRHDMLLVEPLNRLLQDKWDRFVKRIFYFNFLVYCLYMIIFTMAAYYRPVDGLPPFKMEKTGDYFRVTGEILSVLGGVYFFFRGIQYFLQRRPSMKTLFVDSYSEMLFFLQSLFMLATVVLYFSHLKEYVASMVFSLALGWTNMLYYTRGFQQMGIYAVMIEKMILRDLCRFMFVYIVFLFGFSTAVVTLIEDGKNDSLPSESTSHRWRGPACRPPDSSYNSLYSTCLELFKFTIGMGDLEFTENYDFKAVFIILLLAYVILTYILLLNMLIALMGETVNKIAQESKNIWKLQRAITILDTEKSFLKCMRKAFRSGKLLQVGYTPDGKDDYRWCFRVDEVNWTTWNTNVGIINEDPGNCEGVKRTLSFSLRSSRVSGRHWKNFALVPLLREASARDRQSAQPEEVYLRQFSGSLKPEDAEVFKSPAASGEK", "assay": "HTS Assay for Compounds that Act as Enhancers of the Vanilloid Receptor 1 (AID 488979); note: 0% is about no effect", "conditions": "TRPV1-expressing cells, enhancer of channel activity; series mostly up to 41.7 µM", "procedure,_shortened": "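Calcium influx kinetics via Fluo-8 (480/520 nm) in TRPV1-expressing cells, 2000/well cultured overnight at 35.5C. Compound-alone read 3 min (agonist phase), followed by EC20 capsaicin challenge for 2 min (enhancer phase).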"}, "[2]": {"biological_target": "Thyrotropin receptor (Homo sapiens) (UniProt P16473)", "sequence (P16473 whole entry, looked up)": "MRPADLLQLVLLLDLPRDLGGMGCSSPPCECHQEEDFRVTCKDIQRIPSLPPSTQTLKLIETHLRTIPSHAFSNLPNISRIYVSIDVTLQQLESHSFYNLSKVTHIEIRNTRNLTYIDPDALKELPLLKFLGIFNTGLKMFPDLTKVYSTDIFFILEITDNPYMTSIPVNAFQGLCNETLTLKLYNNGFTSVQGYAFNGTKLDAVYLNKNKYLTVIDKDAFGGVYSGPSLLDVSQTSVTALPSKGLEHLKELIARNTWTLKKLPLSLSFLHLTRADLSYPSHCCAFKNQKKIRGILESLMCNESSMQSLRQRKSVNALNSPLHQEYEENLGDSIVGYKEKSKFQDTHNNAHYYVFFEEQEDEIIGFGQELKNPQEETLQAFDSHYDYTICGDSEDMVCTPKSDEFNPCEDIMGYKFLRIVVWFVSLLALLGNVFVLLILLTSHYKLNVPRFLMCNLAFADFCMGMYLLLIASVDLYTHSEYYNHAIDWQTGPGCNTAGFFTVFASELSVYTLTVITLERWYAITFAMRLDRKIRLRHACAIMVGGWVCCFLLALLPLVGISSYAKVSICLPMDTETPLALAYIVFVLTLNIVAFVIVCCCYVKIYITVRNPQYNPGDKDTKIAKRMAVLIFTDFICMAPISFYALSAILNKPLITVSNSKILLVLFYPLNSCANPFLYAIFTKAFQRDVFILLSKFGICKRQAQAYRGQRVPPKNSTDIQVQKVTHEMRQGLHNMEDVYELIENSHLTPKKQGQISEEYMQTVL", "assay": "qHTS Assay for Antagonists of the Thyroid Stimulating Hormone Receptor (AID 488980); note: 0% is about no effect", "conditions": "TSHR-expressing cells, cAMP antagonist read-out; series mostly up to 57.5 µM", "procedure,_shortened": "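Inhibition of cAMP raised by EC80 TSH (4 nM final) was read by HTRF, with lysate cAMP competing against cAMP-d2 for cryptate antibody after 30 min at room temperature. The cells were transfected HEK293 held in phosphodiesterase inhibitor RO 20-1724 at 70 uM.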"}, "[3]": {"biological_target": "Thyrotropin-releasing hormone receptor (Homo sapiens) (UniProt P34981)", "sequence (P34981 whole entry, looked up)": "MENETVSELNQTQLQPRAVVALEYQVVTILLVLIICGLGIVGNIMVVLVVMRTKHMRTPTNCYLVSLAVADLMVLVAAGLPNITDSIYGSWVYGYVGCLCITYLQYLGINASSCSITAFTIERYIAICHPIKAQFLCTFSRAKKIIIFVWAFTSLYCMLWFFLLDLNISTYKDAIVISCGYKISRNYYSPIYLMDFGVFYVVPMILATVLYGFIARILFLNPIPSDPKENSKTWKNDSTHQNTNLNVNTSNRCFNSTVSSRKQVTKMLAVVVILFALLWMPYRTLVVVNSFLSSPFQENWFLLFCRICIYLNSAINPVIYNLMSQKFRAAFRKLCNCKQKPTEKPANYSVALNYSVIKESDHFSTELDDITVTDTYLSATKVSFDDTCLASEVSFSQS", "assay": "qHTS for Small Molecule Agonists and Allosteric Enhancers of Human TRH Receptor: Validation Screen for Agonists (AID 493127;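 active = calcium activation more than 3 SD above the typical response in the agonist read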; note: 0% is about no effect)", "conditions": "TRH receptor agonist cell assay; at 2 µM; stronger effect = higher value", "procedure,_shortened": "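TRHR-expressing cells were plated overnight in serum-containing medium, then loaded with fluo-8 calcium dye at room temperature for 30 min–1.5 h. After a 10 s baseline, compound was pin-transferred and calcium fluorescence (ex 480/em 530) read kinetically for agonist response.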"}, "[4]": {"biological_target": "Galactokinase (Homo sapiens) (UniProt P51570)", "sequence (P51570 whole entry, looked up)": "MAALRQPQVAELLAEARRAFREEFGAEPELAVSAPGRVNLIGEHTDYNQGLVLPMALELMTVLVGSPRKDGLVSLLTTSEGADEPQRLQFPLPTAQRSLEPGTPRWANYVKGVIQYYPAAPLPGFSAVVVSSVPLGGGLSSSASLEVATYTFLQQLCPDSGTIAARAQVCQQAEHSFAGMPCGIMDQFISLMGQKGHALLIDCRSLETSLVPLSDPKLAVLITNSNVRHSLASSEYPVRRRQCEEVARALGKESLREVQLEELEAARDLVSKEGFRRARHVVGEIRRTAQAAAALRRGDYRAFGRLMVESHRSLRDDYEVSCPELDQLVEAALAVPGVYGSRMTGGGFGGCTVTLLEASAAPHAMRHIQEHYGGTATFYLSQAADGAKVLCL", "assay": "qHTS Validation Assay for Inhibitors of Human Galactokinase (GALK) (AID 493189); note: 0% is about no effect", "conditions": "purified human GALK enzyme activity, qHTS 7-point titration; series mostly up to 57.5 µM", "procedure,_shortened": "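Inhibition was measured as remaining ATP, detected by luciferase luminescence after a 1 h room-temperature reaction. Final conditions: 5 nM GALK, 100 uM galactose, 35 uM ATP, pH 8.0 HEPES buffer.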"}, "[5]": {"assay": "High Content Imaging Cell-Based qHTS for Inhibitors of the mTORC1 Signaling Pathway in MEF Cells (AID 2667)", "conditions": "series mostly up to 38.3 µM", "procedure,_shortened": "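Immunofluorescence for rpS6 phosphorylation in MEFs of Tsc2-/-, p53-/- background rescued with WT Tsc2. Compound exposure lasted 24 hrs. Inhibition was scored against rapamycin-treated control wells.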"}, "[6]": {"biological_target": "DNA polymerase III PolC-type (Bacillus subtilis (strain 168)) (UniProt P13267)", "assay": "qHTS Validation Assay for the Inhibitors of DNA Replication in Gram-Positive Bacteria (AID 485295);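 note: reconstituted holoenzyme with PolC plus beta clamp SSB and primase; PicoGreen fluorescence of double-stranded DNA made on primed circular M13 template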", "conditions": "Gram-positive bacterial DNA replication assay; series mostly up to 57.1 µM", "procedure,_shortened": "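Double-stranded DNA product detected by PicoGreen fluorescence after EDTA quench. Compound incubated with B. subtilis holoenzyme (PolC, beta subunit, SSB, primase) before substrate addition; primed replication of M13Gori with dNTPs and NTPs at room temperature; DMSO defines 0% inhibition.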"}, "[7]": {"biological_target": "ATP-dependent 6-phosphofructokinase (Trypanosoma brucei brucei) (UniProt O15648)", "sequence (O15648 whole entry, looked up)": "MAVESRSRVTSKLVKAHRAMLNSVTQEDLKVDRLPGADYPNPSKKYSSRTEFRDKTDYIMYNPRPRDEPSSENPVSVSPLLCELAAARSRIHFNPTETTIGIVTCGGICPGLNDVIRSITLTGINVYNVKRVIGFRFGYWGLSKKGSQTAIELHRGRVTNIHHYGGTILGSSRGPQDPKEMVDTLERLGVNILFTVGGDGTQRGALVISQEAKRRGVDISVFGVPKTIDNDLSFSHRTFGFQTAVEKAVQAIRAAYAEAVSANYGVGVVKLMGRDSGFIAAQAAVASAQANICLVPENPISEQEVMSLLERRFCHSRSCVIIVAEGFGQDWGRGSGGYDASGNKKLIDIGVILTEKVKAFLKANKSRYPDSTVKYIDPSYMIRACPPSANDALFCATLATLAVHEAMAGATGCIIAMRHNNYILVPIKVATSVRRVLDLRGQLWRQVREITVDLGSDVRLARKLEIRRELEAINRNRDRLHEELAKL", "assay": "qHTS Validation Assay to Find Inhibitors of T. brucei phosphofructokinase (AID 485368)", "conditions": "T. brucei PFK enzyme assay, qHTS 7-point titration; at 57.5 µM (top of the series)", "procedure,_shortened": "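Enzyme reaction in triethanolamine buffer pH 8.0 with 5 mM MgCl2, 0.01% Tween20 and 0.1% BSA; PFK 1.25 nM, F6P 0.5 mM, ATP 0.1 mM, 45 min RT. ADP quantified by ADP-Glo.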"}, "[8]": {"biological_target": "Bile acid receptor (Homo sapiens) (UniProt Q96RI1)", "sequence (Q96RI1 whole entry, looked up)": "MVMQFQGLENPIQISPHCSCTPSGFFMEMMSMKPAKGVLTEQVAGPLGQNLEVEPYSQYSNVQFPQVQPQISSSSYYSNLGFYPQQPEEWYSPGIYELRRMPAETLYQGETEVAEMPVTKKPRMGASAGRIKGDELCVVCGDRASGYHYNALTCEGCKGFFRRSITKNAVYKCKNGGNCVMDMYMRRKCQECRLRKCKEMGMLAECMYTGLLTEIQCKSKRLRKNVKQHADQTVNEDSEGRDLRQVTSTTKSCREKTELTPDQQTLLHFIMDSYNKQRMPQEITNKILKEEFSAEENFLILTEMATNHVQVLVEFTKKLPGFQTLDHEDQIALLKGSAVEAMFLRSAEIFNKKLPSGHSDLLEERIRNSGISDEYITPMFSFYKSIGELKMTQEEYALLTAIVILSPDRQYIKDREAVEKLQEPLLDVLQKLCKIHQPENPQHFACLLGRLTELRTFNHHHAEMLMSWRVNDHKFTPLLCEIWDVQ", "assay": "qHTS assay for small molecule agonists of farnesoid X receptor signaling (AID 588527; calls by dose curve;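 note: 0% = vehicle basal and 100% = reference agonist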)", "conditions": "HEK293T FXR-UAS-bla, beta-lactamase ratio, 16 h; activation: stronger effect = higher value", "procedure,_shortened": "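Read-out: beta-lactamase reporter fluorescence with CCF4 substrate in GeneBLAzer FXR-UAS-bla HEK293T cells, after 16 h compound exposure at 37 C. Response scaled between DMSO basal (0%) and chenodeoxycholic acid at 100 uM (100%).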"}, "[9]": {"biological_target": "Luciferin 4-monooxygenase (Photinus pyralis) (UniProt P08659)", "sequence (P08659 whole entry, looked up)": "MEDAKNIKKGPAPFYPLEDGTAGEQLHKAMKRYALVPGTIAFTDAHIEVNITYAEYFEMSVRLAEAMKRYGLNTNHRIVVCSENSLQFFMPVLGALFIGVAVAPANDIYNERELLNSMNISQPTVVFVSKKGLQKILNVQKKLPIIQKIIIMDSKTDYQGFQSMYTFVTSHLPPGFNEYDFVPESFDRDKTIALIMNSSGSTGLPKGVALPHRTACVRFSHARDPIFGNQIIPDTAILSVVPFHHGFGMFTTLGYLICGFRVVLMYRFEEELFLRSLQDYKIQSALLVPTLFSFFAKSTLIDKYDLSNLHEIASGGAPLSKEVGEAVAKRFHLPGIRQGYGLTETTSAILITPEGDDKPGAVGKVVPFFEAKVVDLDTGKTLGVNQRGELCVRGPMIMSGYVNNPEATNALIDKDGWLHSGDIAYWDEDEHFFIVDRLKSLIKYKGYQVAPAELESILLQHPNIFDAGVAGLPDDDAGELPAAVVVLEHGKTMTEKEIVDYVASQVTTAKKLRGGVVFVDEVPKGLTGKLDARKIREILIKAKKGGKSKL", "assay": "Biochemical firefly luciferase enzyme assay for NPC (AID 624030); note: nearly all actives have a fitted effect of over 70% in size", "conditions": "purified P. pyralis luciferase, luminescence, 5 min; series mostly up to 58.6 µM", "procedure,_shortened": "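Direct inhibition of firefly luciferase enzyme (10 nM final, 50 mM Tris Acetate) assessed by luminescence within 5 minutes. Percent activity scaled between DMSO and PTC124 positive control, with concentration-effect curves classified by fit quality and response.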"}, "[10]": {"assay": "qHTS Assay for Identification of Small Molecule Antagonists for Thrombopoietin (TPO) Signaling Pathway (AID 918); note: potency is the fitted concentration of half-maximal effect; nearly all actives have a fitted effect of over 60% in size", "conditions": "TPO-dependent cell signaling reporter, antagonist mode", "procedure,_shortened": "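Murine Ba/F3 cells stably expressing human TPO receptor and a Glycoprotein IIb promoter–luciferase reporter were IL-3-starved overnight, treated with compounds plus TPO (26 pM final, its EC50) for 24 hrs at 37 C, then read by luminescence.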"}, "[11]": {"assay": "S16 Schwann cell PMP22 intronic element beta-lactamase assay (AID 624044; calls by dose curve; note: potency is the fitted concentration of half-maximal effect; nearly all actives have a fitted effect of over 15% in size)", "conditions": "S16 rat Schwann cells, PMP22 element beta-lactamase FRET, 24 h; series mostly up to 38.3 µM", "procedure,_shortened": "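Rat S16 Schwann cells with beta-Lac driven by a PMP22 intronic element, compound-treated 24 h at 37 °C. LiveBLAzer FRET B/G read: 460 nm normalized to potassium clavulanate vs DMSO; 535 nm FRET as viability; concentration-effect curves classified.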"}, "[12]": {"assay": "Cell Viability - Jurkat (AID 426;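 active = dose-dependent loss of cell ATP signal giving a full or clear fitted curve, ranked by lower potency value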; note: potency is the fitted concentration of half-maximal effect)", "conditions": "qHTS", "procedure,_shortened": "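Jurkat (clone E6-1, human T-cell leukemia) cells, 5000/well in complete medium, were exposed to compound for 40 hr at 37 °C. Viability was read as intracellular ATP by CellTiter-Glo luminescence; AC50 came from Hill fits of concentration-response data.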"}, "[13]": {"assay": "Cell Viability - Hek293 (AID 427;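 active = compounds whose dose-response curve shows a full or clear partial loss of cell viability, called from curve shape rather than a numeric limit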; note: potency is the fitted concentration of half-maximal effect)", "conditions": "qHTS", "procedure,_shortened": "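qHTS, human embryonic kidney (adenovirus-transformed) cells; 40 hr cpd, 37 °C; CellTiter-Glo ATP luminescence. Norm: DMSO = 0, 100 uM tamoxifen = 100% inhibition. Hill-fit AC50.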"}, "[14]": {"assay": "Cell Viability - HepG2 (AID 433; calls by dose curve; note: potency is the fitted concentration of half-maximal effect)", "conditions": "qHTS", "procedure,_shortened": "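Cytotoxicity read as ATP loss (CellTiter-Glo luminescence) after 40 hr compound exposure of HepG2, 1500 cells/well, 37 °C. AC50 by Hill equation; 0% set by DMSO, 100% inhibition by 100 uM tamoxifen.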"}, "[15]": {"assay": "Cell Viability - MRC5 (AID 434; calls by dose curve;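 note: potency is the fitted concentration of half-maximal effect; potency reflects cytotoxicity seen as loss of intracellular ATP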)", "conditions": "MRC5 lung fibroblast viability, qHTS", "procedure,_shortened": "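qHTS cytotoxicity in human lung fibroblast MRC5 cells; 40 hr treatment, 37 °C; cellular ATP by luciferase luminescence; DMSO = 0%, 100 uM tamoxifen = 100% inhibition; Hill-fit AC50.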"}, "[16]": {"assay": "Cell Viability - SK-N-SH (AID 435; calls by dose curve; note: potency is the fitted concentration of half-maximal effect)", "conditions": "SK-N-SH neuroblastoma cell viability qHTS", "procedure,_shortened": "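qHTS cytotoxicity: CellTiter-Glo ATP luminescence after 40 h compound exposure of human neuroblastoma SK-N-SH cells at 37 °C. AC50 derived by Hill-equation fitting, with DMSO as basal and 100 uM tamoxifen as full inhibition.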"}, "[17]": {"assay": "Cell Viability - N2a (AID 540); note: nearly all actives have a fitted effect of over 45% in size", "conditions": "N2a mouse neuroblastoma cell viability; at 92.2 µM (top of the series)", "procedure,_shortened": "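Mouse neuroblastoma N2a cells (1500/well) were preincubated 5 hr at 37 °C, then exposed to compounds for 40 hr at 37 °C in complete medium. Viability was read as intracellular ATP by CellTiter-Glo luminescence; AC50 from Hill fits.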"}, "[18]": {"assay": "Cell Viability - NIH 3T3 (AID 541); note: nearly all actives have a fitted effect of over 25% in size", "conditions": "NIH 3T3 cell viability, qHTS; at 92.2 µM (top of the series)", "procedure,_shortened": "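NIH 3T3 mouse embryo fibroblasts (1000 cells/well) were plated in complete medium and treated with compound for 40 hr at 37 °C. Viability was read as intracellular ATP by CellTiter-Glo luminescence; AC50 values came from Hill-equation fits of concentration-response data.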"}, "[19]": {"biological_target": "Glutathione peroxidase 1 (Homo sapiens) (UniProt P07203)", "sequence (P07203 whole entry, looked up)": "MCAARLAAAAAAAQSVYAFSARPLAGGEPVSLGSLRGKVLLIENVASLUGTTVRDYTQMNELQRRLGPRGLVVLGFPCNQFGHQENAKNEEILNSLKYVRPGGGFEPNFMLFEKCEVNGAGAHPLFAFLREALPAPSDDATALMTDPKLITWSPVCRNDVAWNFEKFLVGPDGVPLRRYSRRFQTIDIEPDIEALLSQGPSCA", "assay": "Primary qHTS Assay for Inhibitors of Recombinant Selenoprotein Glutathione Peroxidase 1 (GPX1) (AID 1845191); note: nearly all actives have a fitted effect of over 65% in size", "conditions": "recombinant GPX1, GR-coupled NADPH fluorescence, 15 min; series mostly up to 48.8 µM", "procedure,_shortened": "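10 nM GPX1 + cpd, 30 min RT; start w/ 1 mM GSH, 0.5 mM cumene hydroperoxide, 0.5 mM NADPH, 100 nM GR, 0.01% BSA; buffer 50 mM Tris-HCl pH 7.5, 2 mM EDTA, 150 mM NaCl; Fl 340/450, 0 & 15 min.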"}, "[20]": {"biological_target": "Phospholipid hydroperoxide glutathione peroxidase GPX4 (Homo sapiens) (UniProt P36969)", "sequence (P36969 whole entry, looked up)": "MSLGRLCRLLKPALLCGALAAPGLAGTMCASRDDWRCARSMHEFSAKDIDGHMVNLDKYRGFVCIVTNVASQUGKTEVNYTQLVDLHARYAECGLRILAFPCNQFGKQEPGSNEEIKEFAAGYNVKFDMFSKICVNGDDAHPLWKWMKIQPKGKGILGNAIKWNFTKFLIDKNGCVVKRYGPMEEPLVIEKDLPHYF", "assay": "Primary qHTS Assay for Inhibitors of Recombinant Selenoprotein Glutathione Peroxidase 4 (GPX4) (AID 1845192); note: nearly all actives have a fitted effect of over 65% in size", "conditions": "recombinant GPX4, GR-coupled NADPH fluorescence, 15 min; series mostly up to 50 µM", "procedure,_shortened": "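NADPH consumption, followed by fluorescence at 340/450 nm between 0 and 15 min, reports GPX4 activity via coupled glutathione reductase (100 nM). Enzyme 200 nM was pre-exposed to compound 30 min; 0.5 mM cumene hydroperoxide and 1 mM GSH served as substrates.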"}}, "note": "Unmarked numbers belong to inactive results. Inconclusive results are not listed. Activity calls are given as the source filed them. Unless noted, calls come from the whole dose curve; as a rule, active = well fitted curve in the direction sought with a large enough effect; inconclusive = small, poorly fitted or top-dose-only effect, or another doubt; inactive = no such curve, though single readings can be large; an effect the other way counts as inactive or inconclusive.", "data": [{"compound": "CC(=O)OCC1=C(C(=O)[O-])N2C(=O)[C@@H](NC(=O)CCC[C@@H](N)C(=O)[O-])[C@H]2SC1.[Zn+2]", "values": [{"measurement": "outcome", "setting": "[1]", "result": "inactive"}, {"measurement": "outcome", "setting": "[2]", "result": "inactive"}, {"measurement": "activation", "setting": "[3]", "result": 1.25, "unit": "%"}, {"measurement": "outcome", "setting": "[4]", "result": "inactive"}]}, {"compound": "CN1C2CCC1CC(OC(=O)C(CO)c1ccccc1)C2", "note": "(stereo not given)", "values": [{"measurement": "Potency", "setting": "[5]", "result": "inactive"}, {"measurement": "Potency", "setting": "[6]", "result": "inactive"}, {"measurement": "outcome", "setting": "[7]", "result": "inactive"}]}, {"compound": "N[C@@H](Cc1ccc(O)c(O)c1)C(=O)O", "values": [{"measurement": "activation", "setting": "[8]", "result": 1.53, "unit": "%"}]}, {"compound": "Nc1ncnc2c1ncn2[C@@H]1O[C@H](COP(=O)(O)OP(=O)(O)OP(=O)(O)O)[C@@H](O)[C@H]1O", "values": [{"measurement": "Potency", "setting": "[9]", "result": "inactive"}]}, {"compound": "CC(C)COC(=O)OCN1C(=O)CN(CCN2CC(=O)N(COC(=O)OCC(C)C)C(=O)C2)CC1=O", "values": [{"measurement": "Potency", "setting": "[10]", "result": "0.251 µM (active)"}]}, {"compound": "COC(=O)C[C@](O)(CCCC(C)(C)O)C(=O)O[C@@H]1C(OC)=C[C@]23CCCN2CCc2cc4c(cc2[C@H]13)OCO4", "values": [{"measurement": "Potency", "setting": "[11]", "result": "0.0891 µM (active)"}]}, {"compound": "Cc1ccccc1O", "values": [{"measurement": "Potency", "setting": "[12]", "result": "> 92", "unit": "µM"}, {"measurement": "Potency", "setting": "[13]", "result": "> 92", "unit": "µM"}, {"measurement": "Potency", "setting": "[14]", "result": "> 92", "unit": "µM"}, {"measurement": "Potency", "setting": "[15]", "result": "> 92", "unit": "µM"}, {"measurement": "Potency", "setting": "[16]", "result": "> 92", "unit": "µM"}, {"measurement": "activity change, negative = cytotoxicity", "setting": "[17]", "result": 4.57, "unit": "%"}, {"measurement": "activity change, negative = cytotoxicity", "setting": "[18]", "result": 8.87, "unit": "%"}, {"measurement": "Potency", "setting": "[19]", "result": "inactive"}, {"measurement": "Potency", "setting": "[20]", "result": "inactive"}]}]}
